# Experimental data reported in PubChem BioAssay (NCI).
# This is part of a sample that, as a whole, favours compounds with a hit. Of some 83,000 tested, about 20% had one in any assay.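 Activity criterion: percent growth below 10, measured after cells in 96-well plates were exposed to a single compound concentration for 48 hours.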 Calls of active or inactive are those of the source.
# Test system: OVCAR-8 ovarian
# Assay: NCI-60 one-dose screen, 48 h (100 = growth as untreated, 0 = no growth, -100 = all killed)
# Conditions: 10 µM unless noted
row,Structure (SMILES),growth
1,O=C(NCCCN1CCOCC1)c1cccc(N2C(=O)/C(=C/c3ccc(F)cc3)SC2=S)c1,100% (inactive)
2,CC(C)NC1CCC(Nc2ccnc3cc(Cl)ccc23)CC1 (stereo not drawn),91.7% (inactive)
3,Fc1ccc(-c2nn(-c3ccccc3)cc2-c2nc3ccccc3o2)cc1,58.8% (inactive)
4,COc1ccc(C/C(C)=C(/c2ccc(OCCN3CCCCC3)cc2)c2ccc(OC(=O)NCc3ccccc3)cc2)cc1,-83.5% (active)
5,Cn1cc(-c2nonc2-c2c[nH]c3ccc(Br)cc23)c2cc(Br)ccc21,34% (inactive)
6,Cn1c(=O)c2c(nc(NC3=NS(=O)(=O)c4ccccc43)n2CC(=O)N2CCc3ccccc32)n(C)c1=O,98.9% (inactive)
7,Clc1ccc(Nc2nnc(COc3ccccc3)c3ccccc23)cc1,5.02% (active)
8,O=[N+]([O-])c1ccc(S(=O)(=O)N2CCN(C3=NS(=O)(=O)c4ccccc4N3c3ccccc3)CC2)cc1,93.1% (inactive)
9,CCNC(=O)c1[nH]cc(-c2ccccc2)c1-c1cc(OC)c2c(c1OC)OCO2,98.9% (inactive)
10,COCCn1c(-c2csc(-c3cn(C)c4ccc(OC)cc34)n2)cc2cccnc21,59.7% (inactive)
11,S=C(Nc1ccc(-c2nc(N3CCOCC3)c3cccn3n2)cc1)Nc1cccnc1,14.8% (inactive)
12,COc1cc(CNC(=O)CCCC/C=C/C(C)C)ccc1OCc1nnc(Nc2ccc([N+](=O)[O-])cc2)o1,25% (inactive)
13,N#CC1=C(c2ccc(Cl)cc2)Nc2c(c(-c3ccc(Cl)cc3)nn2-c2ccccc2)C12C(=O)Nc1ccc(Cl)cc12 (stereo not drawn),49.2% (inactive)
14,CCOC(=O)/C=C1\S/C(=N\Nc2cc(=O)[nH]c3ccc(Cl)cc23)N(c2ccccc2)C1=O,90.1% (inactive)
15,COc1cccc(NC(=O)Cn2cc(CN3CCN(c4ccnc5cc(Cl)ccc45)CC3)nn2)c1,83.2% (inactive)
16,COc1cc(N2C(=O)[C@H](O)C2c2ccc(SC)cc2)cc(OC)c1OC (stereo partly drawn),6.99% (active)
17,CSc1nnc(-c2cnn3c2NC(c2ccccc2)C3)n1-c1ccc(C(F)(F)F)cc1 (stereo not drawn),79.4% (inactive)
18,N=C(N)c1ccc(-c2ccc(-c3ccc(F)cc3)o2)o1,5% (active)
19,CC1=NN(c2nc(SCC(=O)Nc3nc4ccc(C)cc4s3)nc(-c3ccccc3)c2C#N)C(=O)C1,102% (inactive)
20,C/C(Nc1ccc(Cl)c(Cl)c1)=C1\CCOC1=O,102% (inactive)

row,Structure (SMILES),growth
1,N#Cc1cccc(-c2c(-c3ccc4ccccc4c3)oc3ccccc3c2=O)c1,62.4% (inactive)
2,CC(C)N1CCN(Cc2ccc3c(NNC(=O)c4ccccc4)nc4cc(F)ccc4n23)CC1,17.9% (inactive)
3,O=S(=O)(NCCCNc1nccc(-c2c(-c3ccc(F)c(O)c3)nc3occn23)n1)c1ccccc1,94.8% (inactive)
4,O=C1NCCC12CCN(c1c(Cl)cncc1-c1ccc(O)cc1)CC2,89.1% (inactive)
5,Cc1cccnc1NC(=S)Nc1ncccc1C,99.3% (inactive)
6,COc1ccc2c3c([nH]c2c1)C(=O)c1nc(C)ccc1C3=O,48.5% (inactive)
7,CC1Cc2c(Cl)ncnc2N(C)c2ccc(F)cc21 (stereo not drawn),91.9% (inactive)
8,O=C1c2cc(Cl)ccc2S(=O)(=O)c2c(NCCCNCCO)nc3ccccc3c21,-5.81% (active)
9,O=C(c1ccc(Cl)cc1)N1CCN(c2ccnc3cc(Cl)ccc23)CC1,87.3% (inactive)
10,Cc1nnc(NC(=O)c2nc(S(=O)(=O)Cc3ccc(F)cc3)ncc2Cl)s1,56.4% (inactive)
11,COc1ccc2[nH]cc(-c3nc(-c4cn(C)c5c(Cl)nccc45)cs3)c2c1,22.9% (inactive)
12,COc1ccc(/C(C)=C(/c2ccc(OCCCN(C)C)cc2)c2ccc(OC(=O)Cc3ccccc3)cc2)cc1,87.6% (inactive)
13,CCOc1nc(-c2ccccc2)cc2c(O)c(C(=O)NN)[nH]c(=O)c12,109% (inactive)
14,Cn1c(=O)c2[nH]c(N/N=C/c3ccccc3Br)nc2n(C)c1=O,112% (inactive)
15,Clc1ccc(Sc2cnc(-c3ccccc3)o2)cc1,99.2% (inactive)
16,O=C(Nc1nn(-c2ccc(Cl)cc2Cl)nc1-c1ccccc1)c1ccccc1,103% (inactive)
17,Cc1ccc(/C=N/Nc2nc(Nc3ccccc3)nc(-n3nc(C)cc3C)n2)cc1,21.6% (inactive)
18,O=C(Nc1cc(Cl)ccc1O)c1ccc(Nc2ccnc(C(F)(F)F)c2)cc1,51.8% (inactive)
19,CC(C)(C)c1cc(-c2nc3ccc(N4CCN(S(C)(=O)=O)CC4)cc3[nH]2)cc(C(C)(C)C)c1O,78.9% (inactive)

# Test system: OVCAR-5 ovarian
# Assay: as above
# Conditions: 10 µM unless noted
row,Structure (SMILES),growth
1,O=C(NCCCN1CCOCC1)c1cccc(N2C(=O)/C(=C/c3ccc(F)cc3)SC2=S)c1,104% (inactive)
2,CC(C)NC1CCC(Nc2ccnc3cc(Cl)ccc23)CC1 (stereo not drawn),104% (inactive)
3,Fc1ccc(-c2nn(-c3ccccc3)cc2-c2nc3ccccc3o2)cc1,122% (inactive)
4,COc1ccc(C/C(C)=C(/c2ccc(OCCN3CCCCC3)cc2)c2ccc(OC(=O)NCc3ccccc3)cc2)cc1,-78.6% (active)
5,Cn1cc(-c2nonc2-c2c[nH]c3ccc(Br)cc23)c2cc(Br)ccc21,37.6% (inactive)
6,Cn1c(=O)c2c(nc(NC3=NS(=O)(=O)c4ccccc43)n2CC(=O)N2CCc3ccccc32)n(C)c1=O,101% (inactive)
7,Clc1ccc(Nc2nnc(COc3ccccc3)c3ccccc23)cc1,23.1% (inactive)
8,O=[N+]([O-])c1ccc(S(=O)(=O)N2CCN(C3=NS(=O)(=O)c4ccccc4N3c3ccccc3)CC2)cc1,95% (inactive)
9,CCNC(=O)c1[nH]cc(-c2ccccc2)c1-c1cc(OC)c2c(c1OC)OCO2,98.5% (inactive)
10,COCCn1c(-c2csc(-c3cn(C)c4ccc(OC)cc34)n2)cc2cccnc21,79.9% (inactive)
11,S=C(Nc1ccc(-c2nc(N3CCOCC3)c3cccn3n2)cc1)Nc1cccnc1,35.2% (inactive)
12,COc1cc(CNC(=O)CCCC/C=C/C(C)C)ccc1OCc1nnc(Nc2ccc([N+](=O)[O-])cc2)o1,101% (inactive)
13,N#CC1=C(c2ccc(Cl)cc2)Nc2c(c(-c3ccc(Cl)cc3)nn2-c2ccccc2)C12C(=O)Nc1ccc(Cl)cc12 (stereo not drawn),71.6% (inactive)
14,CCOC(=O)/C=C1\S/C(=N\Nc2cc(=O)[nH]c3ccc(Cl)cc23)N(c2ccccc2)C1=O,111% (inactive)
15,COc1cccc(NC(=O)Cn2cc(CN3CCN(c4ccnc5cc(Cl)ccc45)CC3)nn2)c1,93.5% (inactive)
16,COc1cc(N2C(=O)[C@H](O)C2c2ccc(SC)cc2)cc(OC)c1OC (stereo partly drawn),80.3% (inactive)
17,CSc1nnc(-c2cnn3c2NC(c2ccccc2)C3)n1-c1ccc(C(F)(F)F)cc1 (stereo not drawn),84.7% (inactive)
18,N=C(N)c1ccc(-c2ccc(-c3ccc(F)cc3)o2)o1,58.4% (inactive)
19,CC1=NN(c2nc(SCC(=O)Nc3nc4ccc(C)cc4s3)nc(-c3ccccc3)c2C#N)C(=O)C1,92.6% (inactive)
20,C/C(Nc1ccc(Cl)c(Cl)c1)=C1\CCOC1=O,87.5% (inactive)

row,Structure (SMILES),growth
1,N#Cc1cccc(-c2c(-c3ccc4ccccc4c3)oc3ccccc3c2=O)c1,53.3% (inactive)
2,CC(C)N1CCN(Cc2ccc3c(NNC(=O)c4ccccc4)nc4cc(F)ccc4n23)CC1,59.6% (inactive)
3,O=S(=O)(NCCCNc1nccc(-c2c(-c3ccc(F)c(O)c3)nc3occn23)n1)c1ccccc1,121% (inactive)
4,O=C1NCCC12CCN(c1c(Cl)cncc1-c1ccc(O)cc1)CC2,83.6% (inactive)
5,Cc1cccnc1NC(=S)Nc1ncccc1C,124% (inactive)
6,COc1ccc2c3c([nH]c2c1)C(=O)c1nc(C)ccc1C3=O,85% (inactive)
7,CC1Cc2c(Cl)ncnc2N(C)c2ccc(F)cc21 (stereo not drawn),99.9% (inactive)
8,O=C1c2cc(Cl)ccc2S(=O)(=O)c2c(NCCCNCCO)nc3ccccc3c21,-18% (active)
9,O=C(c1ccc(Cl)cc1)N1CCN(c2ccnc3cc(Cl)ccc23)CC1,93% (inactive)
10,Cc1nnc(NC(=O)c2nc(S(=O)(=O)Cc3ccc(F)cc3)ncc2Cl)s1,85.6% (inactive)
11,COc1ccc2[nH]cc(-c3nc(-c4cn(C)c5c(Cl)nccc45)cs3)c2c1,97.4% (inactive)
12,COc1ccc(/C(C)=C(/c2ccc(OCCCN(C)C)cc2)c2ccc(OC(=O)Cc3ccccc3)cc2)cc1,85.2% (inactive)
13,CCOc1nc(-c2ccccc2)cc2c(O)c(C(=O)NN)[nH]c(=O)c12,106% (inactive)
14,Cn1c(=O)c2[nH]c(N/N=C/c3ccccc3Br)nc2n(C)c1=O,89.5% (inactive)
15,Clc1ccc(Sc2cnc(-c3ccccc3)o2)cc1,98.8% (inactive)
16,O=C(Nc1nn(-c2ccc(Cl)cc2Cl)nc1-c1ccccc1)c1ccccc1,92% (inactive)
17,Cc1ccc(/C=N/Nc2nc(Nc3ccccc3)nc(-n3nc(C)cc3C)n2)cc1,59.5% (inactive)
18,O=C(Nc1cc(Cl)ccc1O)c1ccc(Nc2ccnc(C(F)(F)F)c2)cc1,86.4% (inactive)
19,CC(C)(C)c1cc(-c2nc3ccc(N4CCN(S(C)(=O)=O)CC4)cc3[nH]2)cc(C(C)(C)C)c1O,105% (inactive)
